Screens deposited in PubChem by several laboratories.
Fh CTSL1 inh – blocks F. hepatica cathepsin L1 in PFM18AAP counter-screen; recombinant F. hepatica cathepsin L1, Z-Leu-Arg-MCA fluorescence; inhibition, % at 5.96 µM; 300,000 tested, 0.49% active; AID 1906;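 active = inhibition above the mean of all tested compounds plus 3 SD, set per screening campaign, cut at about 17% in these data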
Yeast superoxide – yeast age-related superoxide inhibition as caloric restriction mimetic | 330,000 tested, 0.18% active | superoxide response (% of plate mean), % at 10 µM | AID 2690 | S. cerevisiae aged cells, superoxide DHE fluorescence; hits give low values;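 active = superoxide response under a set limit, about three screen SD below normal, cut at about 65% in these data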;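 note: yeast aged for seven days with compound at 30 °C before DHE staining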
V-ATPase pHluor – alters yeast V-ATPase proton transport. S. cerevisiae, pHLuorin cytosolic pH fluorescence. response, % at 10 µM. 350,000 tested, 0.37% active; in the data active = response mostly above about 7.3%, no sharp cut-off; inactive = mostly below about 5.4%; note: actives read high
hiPSC survival – hiPSC single-cell survival enhancement | ATPlite luminescence; 100% = ROCK inhibitor wells, 0% = DMSO | survival enhancement, % at 20 µM | 360,000 tested, 0.044% active | AID 602274; in the data active = survival enhancement above about 18%;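 note: cells exposed to compounds for 16 hours before the ATP read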
Each line names hits and unclear results; the compound was inactive in the other large screens. Hits are enriched below; roughly 1% of the tested compounds scored in any of these assays.

COc1ccc(-c2nnc(N3CCOCC3)c3ccccc23)cc1	Fh CTSL1 inh 19
COc1ccc(CC(=O)Oc2ccc(C(C)C)cc2)cc1S(=O)(=O)N1CCOCC1	V-ATPase pHluor 25
O=C(CSc1nc2ccccc2c(=O)n1NC(=O)Cc1ccccc1)NCc1ccco1	none
CC1CN(C2CCN(S(=O)(=O)c3ccccc3)CC2)CC(C)O1 (stereo not given)	none
O=C1Nc2ccc(Br)cc2/C1=C/C1CC=CCC1 (stereo not given)	Fh CTSL1 inh 28
Cc1nn(CC2CC2)c(=O)n1-c1ccc(C(C)C)cc1	none
O=C(CSc1ccc(Cl)cc1)c1ccco1	none
COC(=O)c1ccc(OC)c(Cn2c(=O)n(C)c(=O)c3ccccc32)c1	none
COc1ccc(C2=NN(C(=S)Nc3ccccc3)C(c3ccccc3)C2)cc1 (stereo not given)	none
CCCCc1ccc(S(=O)(=O)NC(=O)C2(C)CCN2C(=O)Cc2ccccc2)cc1 (stereo not given)	none (no result: Fh CTSL1 inh, Yeast superoxide, V-ATPase pHluor)
CCOC(=O)c1c(C)oc(/N=C/c2ccccc2O)c1C#N	Fh CTSL1 inh 17
CCOC(=O)[C@]12CCC=C1N(Cc1cccc3ccccc13)C(=O)[C@H](CC(=O)NCCc1ccccc1OC)C2	none (no result: Fh CTSL1 inh, Yeast superoxide, V-ATPase pHluor)
COc1cccc(-c2nc(CS(=O)(=O)CC(=O)NCCCN3CC(C)CC(C)C3)c(C)o2)c1 (stereo not given)	Fh CTSL1 inh 19
COc1cc(C2CC(c3cccs3)=NN2C(=O)CCl)ccc1OC(F)F (stereo not given)	Fh CTSL1 inh 59
Cn1c(Cl)c(/C=N/OC(=O)c2ccc(Cl)cc2)c2ccccc21	hiPSC survival 22
CC(=O)Nc1ccccc1NS(=O)(=O)c1ccccc1[N+](=O)[O-]	none
C=CCNc1nc(-c2ccc(Cl)cc2)cs1	Fh CTSL1 inh 25
CCc1ccc(OC(=O)Cc2ccc(OC)c(S(=O)(=O)N3CCOCC3)c2)cc1	none (no result: Fh CTSL1 inh)
CC(C)(C)OC1NS(=O)(=O)OCC1NCOC(Cl)(Cl)Cl (stereo not given)	Fh CTSL1 inh 17
O=[N+]([O-])c1ccc(CSc2ccc(S(=O)(=O)N3CCOCC3)cn2)cc1	none (no result: Fh CTSL1 inh, Yeast superoxide)
COc1ccc(CC(=O)NCC2(N3CCCCC3)CCCCC2)cc1	Fh CTSL1 inh 29
CCc1ccc(S(=O)(=O)/N=C2\C=C(Nc3cccc(C(=O)O)c3)C(=O)c3ccccc32)cc1	Fh CTSL1 inh 51
O=C(NCc1ccc(CNC(=O)c2ccco2)cc1)c1ccco1	none
NC(=S)N/N=C/c1c(O)c(Br)cc2oc3c(c12)CCCC3	Fh CTSL1 inh 22
CC(=O)N(CCC(c1ccco1)C(C)C)Cc1ccc(OC(C)C)cc1 (stereo not given)	Fh CTSL1 inh 17
Cc1cc(C)c(S(=O)(=O)/N=C2\C=C(Nc3ccc(C(=O)O)cc3)C(=O)c3ccccc32)c(C)c1	Fh CTSL1 inh 25
Cc1cc(=O)oc2cc(OCC(=O)NCCCN3CCCC3=O)c(Cl)cc12	none
COc1ccc(Cl)cc1S(=O)(=O)NCc1nc2nc(C)cc(C)n2n1	none
C=CCn1c(SCC(=O)N(CC)C2CCS(=O)(=O)C2)nc2scc(-c3ccccc3)c2c1=O (stereo not given)	none (no result: Fh CTSL1 inh, Yeast superoxide)
O=C(C1CCCO1)N1CCN(C(=S)Nc2ccc(Cl)cc2Cl)CC1 (stereo not given)	V-ATPase pHluor 17
CCc1ccc(Nc2nnc(SC3CCOC3=O)s2)cc1 (stereo not given)	none
O=C1C(Cl)=C(N2CCOCC2)C(=O)N1c1cccc(C(F)(F)F)c1	Fh CTSL1 inh 23.2
CCCCn1c(N)c(N(CC(C)C)C(=O)Cc2ccc3c(c2)OCCO3)c(=O)[nH]c1=O	none
Cc1onc(C(=O)Nc2sc3c(c2C#N)CCCC3)c1[N+](=O)[O-]	Fh CTSL1 inh 23
CCOC(=O)C1=C(C)N(C)C(C)=C(C(=O)OCC)C1c1ccsc1	none
C=CCn1c(CSc2nnc(-c3ccccc3)n2C)n[nH]c1=S	Fh CTSL1 inh 28
Cc1ccccc1Oc1nnc(-c2cccs2)c2ccccc12	none (no result: Fh CTSL1 inh, Yeast superoxide)
O=C(Nc1cccs1)Nc1ccccc1Cl	none
Cc1ccc(S(=O)(=O)Cc2ccc(C(=O)NC3CCCCCC3)o2)cc1	none
COc1ccc(-n2nc3c(c2NC(=O)CCl)CSC3)cc1	Fh CTSL1 inh 72
COc1cccc(CN(C(=O)c2ccccc2)C2CCS(=O)(=O)C2)c1 (stereo not given)	V-ATPase pHluor 29
CC12C=CC3(CN(Cc4ccccc4)C(=O)C3C1C(=O)NCc1ccco1)O2 (stereo not given)	V-ATPase pHluor 16.9
COc1cccc(CN(C(=O)c2cccc(OC)c2)C2CCS(=O)(=O)C2)c1 (stereo not given)	none
NC(=S)N=Nc1ccc(NN=C(N)N)cc1	Fh CTSL1 inh 46
O=C(NCC1CCCCC1)c1ccc2sc([C@H]3C[C@H](O)[C@@H](CO)O3)nc2c1	none (no result: Fh CTSL1 inh, Yeast superoxide, V-ATPase pHluor)
